Rv3671c inh = inhibitors of M. tuberculosis serine protease Rv3671c; P9WHR9; 320,000 compounds, 0.048% hits; inhibition, % at 5.96 µM; in the data active = inhibition above about 38%;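 also: extracellular domain of Rv3671c used as enzyme; 0% = enzyme with DMSO and 100% = no enzyme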
GDH-TPI counter-1 = counter-screen for M. tuberculosis FBA inhibitors: GDH-TPI coupled enzymes | GDH-TPI coupled enzyme counterscreen, NADH absorbance | 360,000 compounds, 1.2% hits | AID 588335 | inhibition, % at 4.8 µM; in the data active = inhibition above about 30%;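 also: 0% = DMSO wells and 100% = wells lacking the enzyme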
RecA splice inh = blocks M. tuberculosis RecA intein splicing | P9WHJ3 | cell-free RecA intein splicing, fluorescence | inhibition, % (no concentration beside the values) | 290,000 compounds, 0.75% hits; in the data active = inhibition above about 30%;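 also: 0% = vehicle wells and 100% = reference inhibitor control wells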
Mtb bLac sens = beta-lactam sensitization of Mtb H37Rv; M. tuberculosis H37Rv growth with meropenem, percent inhibition; inhibition, % at 25 µM; 330,000 compounds, 0.27% hits; AID 434955; call rule not given here;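 also: growth measured after seven days incubation then overnight dye step; 0% = bacteria only wells and 100% = bacteria with antibiotic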
Mtb FBA inh = inhibitors of M. tuberculosis fructose-bisphosphate aldolase; purified M. tuberculosis FBA, fluorescence read-out; inhibition, % at 1 µM; 360,000 compounds, 2.3% hits; AID 588726;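 also: 0% = vehicle and 100% = reference inhibitor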
Target sequence (P9WQA3 whole entry, looked up): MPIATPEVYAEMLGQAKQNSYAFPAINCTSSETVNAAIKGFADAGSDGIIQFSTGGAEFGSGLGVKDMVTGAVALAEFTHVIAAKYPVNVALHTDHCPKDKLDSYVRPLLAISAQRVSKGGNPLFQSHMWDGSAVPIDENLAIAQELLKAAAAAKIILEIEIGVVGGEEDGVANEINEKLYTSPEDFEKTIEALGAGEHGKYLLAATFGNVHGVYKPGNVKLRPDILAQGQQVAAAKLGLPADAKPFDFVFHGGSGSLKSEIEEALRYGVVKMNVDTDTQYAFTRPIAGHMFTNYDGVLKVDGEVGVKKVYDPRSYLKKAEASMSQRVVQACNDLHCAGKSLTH
Mtb UGM inh = Mtb UDP-galactopyranose mutase inhibition | inhibition, % at 10 µM | AID 504406 | P9WIQ1 | 320,000 compounds, 0.06% hits | purified UGM, fluorescence polarization probe displacement; in the data active = inhibition above about 10%, passing the limit was not always enough
Mtb FBA inh conf = confirmation of M. tuberculosis fructose-bisphosphate aldolase inhibitors; shares compounds with Mtb FBA inh; purified M. tuberculosis FBA, fluorescence read-out; inhibition, % at 1 µM; 5,600 compounds, 78% hits; AID 651616;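 also: 0% = vehicle wells and 100% = reference inhibitor wells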
GDH-TPI counter-2 = GDH-TPI inhibition counter-screen for FBA inhibitors; shares compounds with Mtb FBA inh; GDH-TPI coupled enzyme counterscreen, fluorescence; inhibition, % at 1 µM; 5,600 compounds, 81% hits; AID 652141; in the data active = inhibition above about 10%
Starred values were filed as active, the others as inactive; i = inactive; ? = inconclusive; / = no result given; + = active, no number. A selection: hits, their analogues and other compounds. The true share with any hit is near 4%. Rule as the data show it, unless noted: active = inhibition above about 27%; inactive = the rest.

SMILES	Rv3671c inh	GDH-TPI counter-1	RecA splice inh	Mtb bLac sens	Mtb FBA inh	Mtb UGM inh	Mtb FBA inh conf	GDH-TPI counter-2
COCCNC(=O)c1c(N)n(Cc2ccco2)c2nc3ccccc3nc12	-3	18	i	13	83*	1	76*	67*
CC(=O)c1cccc(NC(=O)COC(=O)Cn2cnc3ccccc32)c1	6	2	/	-6	0	0	/	/
Cc1cc(C(=O)NNC(=O)c2cccc(N(C)C)c2)c(C)o1	6	8	-1	-19	2	0	/	/
Cc1cc(C)c2c(N)c(C(=O)Nc3ccccc3Br)sc2n1	-5	11	-15	0	42*	4	152*	117*
CCN(CC)CCCNC(=O)c1cc2c(=O)n(CC)c3ccccc3c2s1	-3	9	-1	-2	72*	5	+	+
C[C@@H]1CN([C@H](C)CO)C(=O)c2cc(Br)cnc2O[C@@H]1CN(C)C(=O)c1cccc(F)c1	/	9	/	/	-1	/	/	/
CC(=O)c1ccc(NC(=S)Nc2cccc3ccccc23)cc1	-17	16	5	-2	53*	0	76*	60*
COC(=O)c1ccc2nc(C)cc(Nc3ccc(N(C)C)cc3)c2c1	5	5	1	93	1	6	/	/
CCOc1cccc2sc(NC(=O)CCS(=O)(=O)c3ccccc3)nc12	2	5	4	?	6	0	/	/
Cc1c(C(=O)O)oc2c3c(ccc12)OCCO3	8	9	3	-3	60*	-2	99*	87*
O=C(Cn1ccc(C(F)(F)F)n1)N/N=C/c1ccc(N2CCOCC2)cc1	1	31	1	0	39*	1	127*	102*
CN1CCc2c(C#N)c(Cl)nc(Cl)c2C1	3	13	-6	2	68*	2	4	-2
O=S(=O)(NCCNS(=O)(=O)c1c(F)cccc1F)c1ccc2c(c1)OCCO2	-2	-1	/	9	1	-2	/	/
Cc1cc(NCCN2CCOCC2)n2c(nc3ccccc32)c1C#N	-4	6	-126	0	58*	-2	104*	81*
CCc1cc2c3c(c(=O)oc2cc1OC)CCCC3	4	10	3	20	67*	-2	77*	53*
O=C(N/N=C/C=C/c1ccccc1)c1ccccn1	6	35*	-3	99	65*	-5	180*	174*
O=C(NN1C(=O)C2C3C=CC(C3)C2C1=O)C(O)c1ccccc1 (configuration not stated)	9	-11	-1	2	-5	1	/	/
Cc1ccccc1CS(=O)(=O)CCC(=O)N1CCN(c2ccc(N3CCOCC3)nn2)CC1	0	0	-5	-7	35*	0	66*	60*
CC(=O)/C(N=Nc1ccc(C(=O)O)cc1)=C(\C)O	0	15	4	-7	-5	-3	/	/
CCN(CC)CC(=O)Nc1ccc(-c2nc3cc(NC(=O)CN(CC)CC)ccc3o2)cc1	-1	16	0	3	88*	-3	+	150*
CN1CCc2ccccc2C1C1CCNCC1 (configuration not stated)	-2	3	1	?	2	1	/	/
COc1ccc(OCC(=O)Nc2cccc(C(=O)Nc3ccccc3C(=O)O)c2)cc1	-8	2	-1	14	0	3	/	/
O=C(CSCc1ccc([N+](=O)[O-])cc1)N/N=C/c1ccncc1	6	-6	-2	99	1	1	/	/
O=C(Nc1ccc2c(c1)C(=O)NC2=O)c1ccccc1	0	-3	-2	3	41*	0	198*	123*
CCOC(=O)c1csc(Nc2nc3ccc(F)cc3s2)n1	0	10	2	66	-7	0	/	/
SMILES	Rv3671c inh	GDH-TPI counter-1	RecA splice inh	Mtb bLac sens	Mtb FBA inh	Mtb UGM inh	Mtb FBA inh conf	GDH-TPI counter-2
Cc1nn(-c2ccccc2)c(C)c1/C=N/N1CCN(c2ccccc2)CC1	2	-7	3	38	1	1	/	/
CSc1n[nH]c2nc3c(c(=O)n12)C1(CCCC1)Cc1ccccc1-3	-10	16	-20	-4	19	4	/	/
Brc1c(CSc2nncn2-c2ccccc2)nc2ncccn12	-5	19	-1	-1	83*	1	103*	75*
Cn1c2ccccc2c2c(C(=O)N3CCC4(CC3)OCCO4)cn(C3CCCC3)c(=O)c21	-5	8	-1	-11	28*	0	58*	47*
O=C(c1nc2nc(-c3ccc(Cl)cc3)cc(C(F)(F)F)n2n1)N1CCOCC1	-1	26	2	-6	33*	-2	121*	94*
Cc1oncc1C(=O)Nc1ccc2ccccc2c1	/	-3	-3	/	-1	/	/	/
Brc1ccc(-c2nc3ccccc3s2)s1	-3	8	-1	-4	8	4	/	/
Cc1cc(OC(C)C(=O)NC(Cc2c[nH]c3ccc(O)cc23)C(=O)O)c2c(C)cc(=O)oc2c1 (configuration not stated)	-1	8	2	0	8	5	/	/
CCCCn1c(NC(=O)c2ccc(Br)o2)c(C(=O)OCC)c2nc3ccccc3nc21	-256	11	-25	4	58*	-2	+	179*
Cc1cc(Oc2nc3ccccn3c(=O)c2/C=C(\C#N)C(=O)NC2CCS(=O)(=O)C2)ccc1Cl (configuration not stated)	-6	2	/	-1	45*	3	139*	113*
CCOc1ccccc1/C=C/c1nc2ccccc2[nH]c1=O	/	28	-58	3	43*	-5	0	0
CCCCn1c(NS(=O)(=O)c2ccccc2)c(C(=O)OCC)c2nc3ccccc3nc21	-102	16	i	-10	53*	2	194*	151*
c1ccc(COn2c(-c3ccccc3)nc3c2CCc2nonc2-3)cc1	2	0	-1	-10	53*	0	107*	93*
C/C(=N\Nc1ccc(S(N)(=O)=O)cc1[N+](=O)[O-])c1ccccc1O	4	22	-1	2	-4	0	/	/
O=C(Nc1ncn[nH]1)c1ccccc1O	3	1	0	0	56*	1	+	+
O=C(c1ccccc1F)N1CCN(c2ccc([N+](=O)[O-])cc2-n2cccc2)CC1	-1	8	12	99	-6	4	/	/
COc1ccc(-c2c(C)oc3c(CN4CCN(CCO)CC4)c(O)ccc3c2=O)cc1OC	3	12	-7	-19	31*	-5	64*	58*
CCOC(=O)c1oc2cc(OCC(N)=O)ccc2c(=O)c1-c1ccc(OC)c(OC)c1	0	5	0	-10	4	1	/	/
